# Results reported in the supplement of paper PMC7057948, “A genome-wide approach for identification and characterisation of metabolite-inducible systems” (Nature Communications, 2020).
# Tests used:
# Settings in all cases: inducer concentration 5 mM; 6 h; Cupriavidus necator H16; minimal medium + 0.4% gluconate
# [1] = test system: AcoR/P_H16_RS19445 acetoin biosensor (pEH052); assay: relative induction of RFP reporter vs primary effector; higher = stronger activation
# Procedure: (§1)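 Orthogonality screen of 21 primary inducers against 21 transcription factor/inducible promoter–mRFP biosensors in C. necator H16 in minimal medium, robotic 96-well format, 5 mM inducer, 30 °C. OD-normalised RFP fluorescence was read 6 h later and expressed as relative induction (%) = 100 × (FL compound − FL uninduced)/(FL primary inducer − FL uninduced); mean of n=4. Cognate pairs (100% by definition) omitted.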
# [2] = test system: AraC/P_araBAD L-arabinose biosensor (pEH176); assay: as above
# Procedure: as §1
# [3] = test system: BadR/P_H16_RS27200 cyclohexanecarboxylate biosensor (pEH159); assay: as above
# Procedure: as §1
# [4] = test system: BenM/P_H16_RS09790 benzoate biosensor (pEH148); assay: as above
# Procedure: as §1
# [5] = test system: FdsR/P_H16_RS03165 formate biosensor (pEH134); assay: as above
# Procedure: as §1
# [6] = test system: GabR/P_H16_RS23655 GABA biosensor (pEH256); assay: as above
# Procedure: as §1
# [7] = test system: HpdA/P_H16_RS24175 L-tyrosine biosensor (pEH158); assay: as above
# Procedure: as §1
# [8] = test system: NahR/P_H16_RS08125 salicylate biosensor (pEH042); assay: as above
# Procedure: as §1
# [9] = test system: OapR/P_H16_RS01330 beta-alanine biosensor (pEH147); assay: as above
# Procedure: as §1
# [10] = test system: PhgR/P_H16_RS05530 phenylglyoxylate biosensor (pEH155); assay: as above
# Procedure: as §1
# [11] = test system: SauR/P_H16_RS13695 sulfonatoacetate biosensor (pEH157); assay: as above
# Procedure: as §1
# [12] = test system: TtdR/P_H16_RS10665 tartrate biosensor (pEH083); assay: as above
# Procedure: as §1
# [13] = test system: XdhR/P_H16_RS05055 xanthine biosensor (pEH154); assay: as above
# Procedure: as §1
# [14] = test system: heterologous L-rhamnose-inducible system; assay: as above
# Procedure: as §1
# [15] = test system: heterologous acrylate-inducible system; assay: as above
# Procedure: as §1
# [16] = test system: heterologous cumate-inducible system; assay: as above
# Procedure: as §1
# [17] = test system: heterologous itaconate-inducible system; assay: as above
# Procedure: as §1
# [18] = test system: PcaQ/P_H16_RS30145 3,4-dihydroxybenzoate biosensor (pEH161); assay: as above
# Procedure: as §1
# [19] = test system: AcoR/P_H16_RS19445 acetoin biosensor (pEH052); assay: relative induction of RFP reporter vs primary effector (background-corrected); higher = stronger activation of the biosensor
# Procedure: (§2)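 C. necator H16 strains, each carrying one of 21 transcription factor/inducible promoter–mRFP biosensor plasmids, were grown in minimal medium in 96-well plates (robotic platform). Each was exposed to 46 structurally or metabolically related compounds at 5 mM at 30 °C. OD-normalised RFP fluorescence was read 6 h later and expressed as relative induction (%) = 100 × (FL compound − FL uninduced)/(FL primary inducer − FL uninduced); mean of n=4.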
# [20] = test system: AraC/P_araBAD L-arabinose biosensor (pEH176); assay: as above
# Procedure: as §2
# [21] = test system: BenM/P_H16_RS09790 benzoate biosensor (pEH148); assay: as above
# Procedure: as §2
# [22] = test system: FdsR/P_H16_RS03165 formate biosensor (pEH134); assay: as above
# Procedure: as §2
# [23] = test system: GabR/P_H16_RS23655 GABA biosensor (pEH256); assay: as above
# Procedure: as §2
# [24] = test system: HpdR/P_H16_RS18295 3-hydroxypropanoate biosensor (pEH010); assay: as above
# Procedure: as §2
# [25] = test system: KynR/P_H16_RS14030 L-kynurenine biosensor (pEH136); assay: as above
# Procedure: as §2
# [26] = test system: NahR/P_H16_RS08125 salicylate biosensor (pEH042); assay: as above
# Procedure: as §2
# [27] = test system: OapR/P_H16_RS01330 beta-alanine biosensor (pEH147); assay: as above
# Procedure: as §2
# [28] = test system: PcaQ/P_H16_RS30145 3,4-dihydroxybenzoate biosensor (pEH161); assay: as above
# Procedure: as §2
# [29] = test system: PhgR/P_H16_RS05530 phenylglyoxylate biosensor (pEH155); assay: as above
# Procedure: as §2
# [30] = test system: PhhR/P_H16_RS18365 L-phenylalanine biosensor (pEH137); assay: as above
# Procedure: as §2
# [31] = test system: SauR/P_H16_RS13695 sulfonatoacetate biosensor (pEH157); assay: as above
# Procedure: as §2
# [32] = test system: TtdR/P_H16_RS10665 tartrate biosensor (pEH083); assay: as above
# Procedure: as §2
# [33] = test system: XdhR/P_H16_RS05055 xanthine biosensor (pEH154); assay: as above
# Procedure: as §2
# [34] = test system: heterologous inducible system pEH002 (rhamnose/acrylate/cumate/itaconate set); assay: as above
# Procedure: as §2
# [35] = test system: heterologous inducible system pEH020 (rhamnose/acrylate/cumate/itaconate set); assay: as above
# Procedure: as §2
# [36] = test system: heterologous inducible system pEH040 (rhamnose/acrylate/cumate/itaconate set); assay: as above
# Procedure: as §2
# [37] = test system: heterologous inducible system pEH086 (rhamnose/acrylate/cumate/itaconate set); assay: as above
# Procedure: as §2
# 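For relative induction of RFP reporter vs primary effector (background-corrected) in this document: RFP excited at 585 nm with emission read at 620 nm, culture medium blanks subtracted from fluorescence and absorbance prior to normalisation.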
smiles,measurement,setting,value
"O=C(O)c1ccc(O)c(O)c1 [3,4-dihydroxybenzoate]",relative induction of RFP reporter,[1],-0.382%
same,relative induction of RFP reporter,[2],-0.0224%
same,relative induction of RFP reporter,[3],-0.555%
same,relative induction of RFP reporter,[4],-0.0316%
same,relative induction of RFP reporter,[5],8.18%
same,relative induction of RFP reporter,[6],-1.96%
same,relative induction of RFP reporter,[7],-0.149%
same,relative induction of RFP reporter,[8],0.0143%
same,relative induction of RFP reporter,[9],-1.27%
same,relative induction of RFP reporter,[10],-0.535%
same,relative induction of RFP reporter,[11],0.0892%
same,relative induction of RFP reporter,[12],-0.148%
same,relative induction of RFP reporter,[13],-0.547%
same,relative induction of RFP reporter,[14],0.0186%
same,relative induction of RFP reporter,[15],-0.891%
same,relative induction of RFP reporter,[16],-0.667%
same,relative induction of RFP reporter,[17],0.251%
N[C@@H](Cc1ccc(O)cc1)C(=O)O [L-tyrosine],relative induction of RFP reporter,[1],-2.55%
same,relative induction of RFP reporter,[2],0.00497%
same,relative induction of RFP reporter,[3],0.136%
same,relative induction of RFP reporter,[4],-0.0654%
same,relative induction of RFP reporter,[5],-2.95%
same,relative induction of RFP reporter,[6],-2.3%
same,relative induction of RFP reporter,[8],0.00647%
same,relative induction of RFP reporter,[9],-1.24%
same,relative induction of RFP reporter,[18],0.392%
same,relative induction of RFP reporter,[10],-0.239%
same,relative induction of RFP reporter,[11],0.00275%
same,relative induction of RFP reporter,[12],1.67%
same,relative induction of RFP reporter,[13],-1.38%
same,relative induction of RFP reporter,[14],0.00824%
same,relative induction of RFP reporter,[15],-2.03%
same,relative induction of RFP reporter,[16],-2.72%
same,relative induction of RFP reporter,[17],0.264%
O=C(O)C[C@H](O)C(=O)O [L-malate],relative induction of RFP reporter,[19],-0.197%
same,relative induction of RFP reporter,[20],0.0102%
same,relative induction of RFP reporter,[21],-0.00804%
same,relative induction of RFP reporter,[22],15.3%
same,relative induction of RFP reporter,[23],-2.18%
same,relative induction of RFP reporter,[24],0.127%
same,relative induction of RFP reporter,[25],0.34%
same,relative induction of RFP reporter,[26],0.0296%
same,relative induction of RFP reporter,[27],0.168%
same,relative induction of RFP reporter,[28],0.148%
same,relative induction of RFP reporter,[29],-0.316%
same,relative induction of RFP reporter,[30],0.413%
same,relative induction of RFP reporter,[31],-0.0175%
same,relative induction of RFP reporter,[32],1.58%
same,relative induction of RFP reporter,[33],0.88%
same,relative induction of RFP reporter,[34],0.00418%
same,relative induction of RFP reporter,[35],-0.286%
same,relative induction of RFP reporter,[36],-0.274%
same,relative induction of RFP reporter,[37],0.726%
CC(N)CC(=O)O (configuration not stated) [3-aminobutanoate],relative induction of RFP reporter,[19],0.0935%
same,relative induction of RFP reporter,[20],-0.0347%
same,relative induction of RFP reporter,[21],0.00428%
same,relative induction of RFP reporter,[22],-2.98%
same,relative induction of RFP reporter,[23],-1.28%
same,relative induction of RFP reporter,[24],-0.191%
same,relative induction of RFP reporter,[25],-0.097%
same,relative induction of RFP reporter,[26],0.00216%
same,relative induction of RFP reporter,[27],57.8%
same,relative induction of RFP reporter,[28],0.0297%
same,relative induction of RFP reporter,[29],0.0503%
same,relative induction of RFP reporter,[30],-0.0355%
same,relative induction of RFP reporter,[31],-0.0365%
same,relative induction of RFP reporter,[32],0.625%
same,relative induction of RFP reporter,[33],0.412%
same,relative induction of RFP reporter,[34],0.0041%
same,relative induction of RFP reporter,[35],-0.315%
same,relative induction of RFP reporter,[36],0.21%
same,relative induction of RFP reporter,[37],0.139%
